Reference: the supplement of paper PMC9694430

What was measured:
Test in all cases: thermal shift delta Tm vs DMSO control; higher = stronger stabilization (binding)
Details in all cases: 12.5 µM; protein concentration 2 µM
[1] = test system: LOC_OS01G57100-cb003
Outline: (§1)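 Thermal shift values come from differential scanning fluorimetry on purified rice kinase domains made in E. coli, with melting temperatures obtained from Boltzmann fits. Samples of 19.5 μl held 2 μM kinase, 100 mM potassium phosphate pH 7.5, 150 mM NaCl, 10% glycerol, 5 × SYPRO Orange and compound in DMSO, and were heated from 25°C to 95°C at 0.05°C/s. Each shift is a triplicate mean relative to the DMSO-only protein sample.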

[2] = test system: LOC_OS01G60330-cb001
Outline: as §1

[3] = test system: LOC_OS01G60700-cb002
Outline: as §1

[4] = test system: LOC_OS01G63280-cb003
Outline: as §1

[5] = test system: LOC_OS01G67340-cb003
Outline: as §1

[6] = test system: LOC_OS01G70970-cb002
Outline: as §1

[7] = test system: LOC_OS02G07810-cb001
Outline: as §1

[8] = test system: LOC_OS02G08530-cb003
Outline: as §1

[9] = test system: LOC_OS02G14120-cb001
Outline: as §1

[10] = test system: LOC_OS02G17970-cb001
Outline: as §1

[11] = test system: LOC_OS02G45750-cb003
Outline: as §1

[12] = test system: LOC_OS02G54510-cb004
Outline: as §1

[13] = test system: LOC_OS03G04050-cb001
Outline: as §1

[14] = test system: LOC_OS03G12390-cb001
Outline: as §1

[15] = test system: LOC_OS03G27990-cb004
Outline: as §1

[16] = test system: LOC_OS03G50450-cb001
Outline: as §1

[17] = test system: LOC_OS03G50810-cb003
Outline: as §1

[18] = test system: LOC_OS04G35114-cb001
Outline: as §1

[19] = test system: T1, LOC_OS04G38480-cb003
T1 sequence (whole entry): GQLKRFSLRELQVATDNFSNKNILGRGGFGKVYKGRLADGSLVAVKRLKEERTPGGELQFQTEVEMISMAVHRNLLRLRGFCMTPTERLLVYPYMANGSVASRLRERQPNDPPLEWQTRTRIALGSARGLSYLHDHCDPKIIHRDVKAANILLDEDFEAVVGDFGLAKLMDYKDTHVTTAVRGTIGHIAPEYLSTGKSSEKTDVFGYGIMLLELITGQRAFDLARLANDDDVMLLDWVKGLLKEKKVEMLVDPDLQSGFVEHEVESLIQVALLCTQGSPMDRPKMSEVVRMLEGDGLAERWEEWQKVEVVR
Outline: as §1

[20] = test system: T2, LOC_OS04G41100-cb001
T2 sequence (whole entry): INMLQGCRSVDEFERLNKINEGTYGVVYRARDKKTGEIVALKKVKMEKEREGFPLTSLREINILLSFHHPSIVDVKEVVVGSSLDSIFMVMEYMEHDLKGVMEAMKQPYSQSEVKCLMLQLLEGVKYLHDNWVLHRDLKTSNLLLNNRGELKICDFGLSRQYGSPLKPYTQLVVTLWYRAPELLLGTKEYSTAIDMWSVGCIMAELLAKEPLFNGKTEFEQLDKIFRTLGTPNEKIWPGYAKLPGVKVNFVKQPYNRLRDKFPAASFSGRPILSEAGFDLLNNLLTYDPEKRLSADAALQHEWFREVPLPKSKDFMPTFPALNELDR
Outline: as §1
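Further: purified Escherichia coli-expressed rice kinase domain construct.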

Row | Structure (SMILES) | thermal shift delta Tm [1] | thermal shift delta Tm [2] | thermal shift delta Tm [3] | thermal shift delta Tm [4] | thermal shift delta Tm [5] | thermal shift delta Tm [6] | thermal shift delta Tm [7] | thermal shift delta Tm [8] | thermal shift delta Tm [9] | thermal shift delta Tm [10] | thermal shift delta Tm [11] | thermal shift delta Tm [12] | thermal shift delta Tm [13] | thermal shift delta Tm [14] | thermal shift delta Tm [15] | thermal shift delta Tm [16] | thermal shift delta Tm [17] | thermal shift delta Tm [18] | thermal shift delta Tm [19] | thermal shift delta Tm [20]
1 | CC(C)(C)c1cc(NC(=O)Nc2ccc(-c3cn4c(n3)sc3cc(OCCN5CCOCC5)ccc34)cc2)no1 [Quizartinib (AC220)] | 0.35 °C | 0.35 °C | 1.08 °C | 0.09 °C | 0.36 °C | 0.3 °C | 0.96 °C | 1.36 °C | 0.28 °C | 1.06 °C | -0.83 °C | 0.02 °C | -0.02 °C | 0.08 °C | 0.09 °C | -0.11 °C | 0.82 °C | 0.41 °C | 0.67 °C | 0.81 °C
2 | COc1cc2ncnc(Nc3ccc(Cl)cc3F)c2cc1OC | 1.2 °C | 0.41 °C | 1.4 °C | 0.51 °C | 0.32 °C | 0.2 °C | 1.32 °C | 1.3 °C | 4.69 °C | 1.1 °C | 2.84 °C | 0.95 °C | 0.25 °C | 2.87 °C | 0.55 °C | 0.36 °C | 1.2 °C | 7.37 °C | 1.81 °C | 0.5 °C
3 | COc1cc(C(=O)N2CCC(N3CCN(C)CC3)CC2)ccc1Nc1ncc2c(n1)N(C)c1ccccc1C(=O)N2C | 0.21 °C | 0.56 °C | 0.5 °C | -0.2 °C | 0.17 °C | 0.15 °C | 0.46 °C | 1.92 °C | 1.72 °C | 0.35 °C | 1.73 °C | 0.29 °C | 0.41 °C | 3.59 °C | 0.46 °C | 0.37 °C | 0.68 °C | 0.65 °C | 3.81 °C | 0.27 °C
4 | C[C@@H]1COCCN1c1cc(=O)n2c(n1)N(Cc1cncc(Cl)c1)[C@H](C(F)(F)F)CC2 | 1.19 °C | 1.13 °C | 1.05 °C | 0.61 °C | 0.35 °C | 0.33 °C | 0.77 °C | 0.7 °C | 0.82 °C | 1.7 °C | 0.59 °C | 0.31 °C | 0.37 °C | 0.19 °C | 0.22 °C | 0.04 °C | 0.46 °C | 0.41 °C | 1.55 °C | 0.39 °C
5 | CC(C)(C)Cn1c(N)nc2ccc(-c3[nH]c(C(C)(C)C)nc3-c3ccc(F)cc3)nc21 | -3.53 °C | -0.79 °C | 0.1 °C | -0.16 °C | 0.92 °C | -0.04 °C | -0.18 °C | 0.38 °C | -1.12 °C | -0.24 °C | 0.45 °C | 0.25 °C | 0.52 °C | -0.25 °C | 0.28 °C | 0.23 °C | 0.13 °C | 0.02 °C | 0.12 °C | 0.22 °C
6 | C=CC(=O)Nc1cccc(Nc2nc(Nc3ccc(OCCOC)cc3)ncc2F)c1 | 1.56 °C | 8.86 °C | 1.84 °C | 0.22 °C | 0.42 °C | 1.81 °C | 0.8 °C | 3.49 °C | 9.32 °C | 0.13 °C | 0 °C | 1.8 °C | 1.14 °C | 6.16 °C | 1.06 °C | 3.26 °C | 3.81 °C | 3.89 °C | 3.75 °C | 1 °C
7 | CNS(=O)(=O)Nc1nccc(Cc2c(C)c3ccc(Oc4ncccn4)cc3oc2=O)c1F | 1.4 °C | 0.33 °C | 1.34 °C | 0.93 °C | 0.24 °C | 0.04 °C | 1.08 °C | 0.58 °C | 0.9 °C | 1.23 °C | 0.52 °C | -0.03 °C | 0.37 °C | 0.7 °C | 0.15 °C | 0.4 °C | 0.57 °C | -0.07 °C | 0.35 °C | 0.2 °C
8 | CCN(CC)CCNC(=O)c1c(C)[nH]c(/C=C2\C(=O)Nc3ccc(F)cc32)c1C [Sunitinib] | -0.24 °C | 9.23 °C | 0.91 °C | 0.49 °C | 4.15 °C | 6.85 °C | 0.37 °C | 4.95 °C | 7.49 °C | 0.22 °C | 0 °C | 0.62 °C | 0.04 °C | 7.93 °C | 7.62 °C | 3.43 °C | 7.56 °C | 11 °C | 3.55 °C | 0.46 °C
9 | Cn1cnc(N)c2ncnc1-2 [3-Methyladenine (3-MA)] | 1.89 °C | 1.27 °C | 0.77 °C | 0.22 °C | -0.29 °C | 0.22 °C | 0.96 °C | 1.08 °C | 0.61 °C | 0.34 °C | 0.36 °C | 0.39 °C | 0.47 °C | -0.25 °C | 0.15 °C | 0.39 °C | 0.4 °C | 0.91 °C | 1.15 °C | 0.12 °C
10 | CCN(CC)CCNC(=O)c1c(C)[nH]c(/C=C2\C(=O)Nc3ccc(F)cc32)c1C [Sunitinib Malate] | 0.44 °C | 9.27 °C | 0.27 °C | 0.02 °C | 2.37 °C | 7 °C | -0.25 °C | 5.21 °C | 7.4 °C | -0.05 °C | 12.4 °C | 0.41 °C | 0.23 °C | 7.66 °C | 6.23 °C | 2.74 °C | 6.79 °C | 10.1 °C | 2.16 °C | 0.97 °C
11 | CN1CCN(c2ccc(OC(F)(F)F)c(Nc3ncc4c(n3)-c3c(c(C(N)=O)nn3CCO)CC4)c2)CC1 | 1.21 °C | 0.44 °C | 0.52 °C | 0.63 °C | 0.36 °C | 0.12 °C | 0.04 °C | 1.25 °C | 1.17 °C | 0.51 °C | 0.67 °C | -0.01 °C | 0.33 °C | 1.65 °C | -0.02 °C | -0.04 °C | 0.54 °C | 1.58 °C | -0.15 °C | 0.74 °C
